Measurements from PubChem BioAssay (NCATS).
Inconclusive results are not listed. The source made the active and inactive calls. Unless noted, calls follow the shape of the full dose curve.

Tests used:
[1] = biological target: Lysosomal acid glucosylceramidase (Homo sapiens) (UniProt P04062); experiment: Glucocerebrosidase-p2 (AID 348; in the data active = potency below about 10 µM; also: potency is read from the fitted curve at half-maximal effect); settings: purified GBA, blue fluorogenic substrate, 40 min
Lysosomal acid glucosylceramidase (Homo sapiens), sequence (P04062 whole entry, looked up): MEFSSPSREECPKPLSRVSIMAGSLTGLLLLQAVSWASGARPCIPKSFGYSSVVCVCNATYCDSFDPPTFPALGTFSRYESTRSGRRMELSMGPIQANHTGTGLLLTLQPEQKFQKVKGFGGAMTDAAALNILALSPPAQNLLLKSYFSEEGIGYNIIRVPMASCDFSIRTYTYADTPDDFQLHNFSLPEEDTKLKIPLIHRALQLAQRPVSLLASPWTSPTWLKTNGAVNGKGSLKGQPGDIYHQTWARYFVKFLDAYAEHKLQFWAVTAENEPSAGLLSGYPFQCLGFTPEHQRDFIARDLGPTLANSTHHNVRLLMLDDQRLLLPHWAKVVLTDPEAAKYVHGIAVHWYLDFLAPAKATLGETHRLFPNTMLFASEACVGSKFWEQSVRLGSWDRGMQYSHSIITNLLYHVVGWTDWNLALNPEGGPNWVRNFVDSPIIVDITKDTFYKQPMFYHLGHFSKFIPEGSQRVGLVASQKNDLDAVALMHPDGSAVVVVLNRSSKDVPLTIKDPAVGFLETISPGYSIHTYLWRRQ
Procedure, shortened: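 Compounds titrated from 0.6 nM upwards against 0.2 nM enzyme in pH 5.9 citric acid/KH2PO4, taurocholate, tween-20; blue fluorogenic substrate 80 uM, 40 min room temperature, stopped and read Ex 365/Em 440 for AC50.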

[2] = AP1 Signaling Pathway (AID 357; active = well fitted curve in either direction with a large enough effect, not every such curve was filed as active;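 also: ME-180 reporter cells stimulated with EGF at its EC50 level; % is scaled to controls: 0 for no effect and ±100 for the full control effect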); settings: ME-180 AP-1-bla reporter, EGF-induced, beta-lactamase ratio, 5 h; at 7.69 µM (top of the series) unless noted
Procedure, shortened: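 A ratiometric CCF4 readout (405 nm excitation; 460 and 530 nm emission) quantified AP-1-driven beta-lactamase in ME-180 cells after 5 h with compound and EC50 EGF; AC50 values were derived for activators and inhibitors.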

[3] = biological target: Cytochrome P450 1A2 (Homo sapiens) (UniProt P05177); experiment: p450-cyp1a2 (AID 410); settings: recombinant CYP1A2, luciferin-ME demethylation, luminescence; series mostly up to 57 µM; also: potency is read from the fitted curve at half-maximal effect;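 as to activity change, negative = inhibition: -100% = full effect of reference inhibitor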
Cytochrome P450 1A2 (Homo sapiens), sequence (P05177 whole entry, looked up): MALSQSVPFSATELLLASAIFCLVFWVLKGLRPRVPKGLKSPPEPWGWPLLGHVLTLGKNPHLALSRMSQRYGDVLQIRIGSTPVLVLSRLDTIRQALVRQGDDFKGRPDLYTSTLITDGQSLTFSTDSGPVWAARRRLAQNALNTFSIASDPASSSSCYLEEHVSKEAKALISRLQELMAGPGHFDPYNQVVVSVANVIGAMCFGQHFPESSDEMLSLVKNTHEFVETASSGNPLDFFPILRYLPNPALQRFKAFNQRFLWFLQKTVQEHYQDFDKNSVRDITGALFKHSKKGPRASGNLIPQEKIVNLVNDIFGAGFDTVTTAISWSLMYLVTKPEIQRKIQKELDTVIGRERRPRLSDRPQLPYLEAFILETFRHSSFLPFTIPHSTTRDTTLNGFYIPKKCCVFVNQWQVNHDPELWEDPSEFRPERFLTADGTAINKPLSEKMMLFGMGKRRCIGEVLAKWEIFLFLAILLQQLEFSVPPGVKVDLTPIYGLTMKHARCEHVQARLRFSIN
Procedure, shortened: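 20nM CYP1A2 with 100uM Luciferin-ME (at Km) in 100mM KPO4; compound preincubated 10 min, NADPH regeneration added, 60 min at room temperature. Luciferin quantified by luminescence after detection reagent; normalized to 57 uM furafylline.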

[4] = biological target: Glucocorticoid receptor (Homo sapiens) (UniProt P04150); experiment: GR-GFP Redistribution (AID 450;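 active = compounds whose dose series gives a full or clear partial fitted curve of increased nuclear translocation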; also: potency is read from the fitted curve at half-maximal effect); settings: U2OS GR-GFP nuclear translocation, laser cytometry, 2 h
Glucocorticoid receptor (Homo sapiens), sequence (P04150 whole entry, looked up, the tested form may be a part): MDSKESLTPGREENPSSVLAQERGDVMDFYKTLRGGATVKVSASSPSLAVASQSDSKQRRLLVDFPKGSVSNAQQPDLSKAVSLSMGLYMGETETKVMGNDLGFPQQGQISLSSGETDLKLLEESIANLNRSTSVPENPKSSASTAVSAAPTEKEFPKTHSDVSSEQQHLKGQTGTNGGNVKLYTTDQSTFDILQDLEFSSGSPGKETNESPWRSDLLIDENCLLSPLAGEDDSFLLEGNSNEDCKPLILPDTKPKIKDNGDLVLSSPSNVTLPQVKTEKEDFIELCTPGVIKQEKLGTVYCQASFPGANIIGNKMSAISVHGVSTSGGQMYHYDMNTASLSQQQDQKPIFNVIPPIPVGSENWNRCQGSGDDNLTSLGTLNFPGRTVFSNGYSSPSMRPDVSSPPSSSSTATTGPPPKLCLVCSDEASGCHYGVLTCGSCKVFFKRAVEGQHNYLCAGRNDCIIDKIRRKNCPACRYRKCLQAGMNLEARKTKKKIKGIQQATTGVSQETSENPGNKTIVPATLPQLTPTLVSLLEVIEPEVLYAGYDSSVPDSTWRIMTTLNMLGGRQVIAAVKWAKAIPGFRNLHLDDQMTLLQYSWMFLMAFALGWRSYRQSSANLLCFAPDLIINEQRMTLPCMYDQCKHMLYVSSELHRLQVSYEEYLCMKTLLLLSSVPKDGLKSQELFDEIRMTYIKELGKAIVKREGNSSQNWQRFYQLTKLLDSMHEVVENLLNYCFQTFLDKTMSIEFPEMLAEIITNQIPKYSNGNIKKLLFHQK

[5] = biological target: Glucocorticoid receptor (Homo sapiens) (UniProt P04150); experiment: GR-EFC Redistribution (AID 451); settings: CHO-K1 GR-EFC translocation, beta-gal luminescence, 2 h; also: potency is read from the fitted curve at half-maximal effect
Procedure, shortened: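 CHO-K1 cells expressing nuclear EA and GR-ED fragments of b-gal; compounds titrated up to 46 uM final, 2 h at 37 C. GR nuclear translocation read as complemented b-gal luminescence after 1 h RT detection.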

[6] = biological target: Mitogen-activated protein kinase 10 (Mus musculus) (UniProt Q61831); experiment: JNK3 AlphaScreen Assay (AID 530; active = well fitted curve in either direction with a large enough effect, not every such curve was filed as active;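 also: kinase came from lysate of stimulated human HepG2 cells; signal reports phosphorylation of biotinylated GST-cJun 1-79 at Ser73 with 10 µM ATP; % is scaled to controls: 0 for no effect and ±100 for the full control effect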); settings: JNK3 lysate, c-Jun phosphorylation; series mostly up to 57.1 µM
Procedure, shortened: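 Pre-activated (IL-1β/TNFα) JNK3 in HepG2 lysates phosphorylates biotin-GST-cJun(1-79), 10 uM ATP; anti-phospho-cJun(Ser73) AlphaScreen read at room temperature, pH 7.6 Tris buffer. Compounds pre-incubated 15 min as titrations.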

[7] = biological target: 3',5'-cyclic-AMP phosphodiesterase 4B (Homo sapiens) (UniProt Q07343); experiment: qHTS Assay for Inhibitors of PDE-IV (AID 607; active = well fitted activation curve with a large enough effect in the main read-out, with a control signal flat, not every such curve was filed as active; also: potency is read from the fitted curve at half-maximal effect); settings: HEK293 ACTOne CNG channel cells, membrane potential fluorescence; series mostly up to 22.9 µM
3',5'-cyclic-AMP phosphodiesterase 4B (Homo sapiens), sequence (Q07343 whole entry, looked up): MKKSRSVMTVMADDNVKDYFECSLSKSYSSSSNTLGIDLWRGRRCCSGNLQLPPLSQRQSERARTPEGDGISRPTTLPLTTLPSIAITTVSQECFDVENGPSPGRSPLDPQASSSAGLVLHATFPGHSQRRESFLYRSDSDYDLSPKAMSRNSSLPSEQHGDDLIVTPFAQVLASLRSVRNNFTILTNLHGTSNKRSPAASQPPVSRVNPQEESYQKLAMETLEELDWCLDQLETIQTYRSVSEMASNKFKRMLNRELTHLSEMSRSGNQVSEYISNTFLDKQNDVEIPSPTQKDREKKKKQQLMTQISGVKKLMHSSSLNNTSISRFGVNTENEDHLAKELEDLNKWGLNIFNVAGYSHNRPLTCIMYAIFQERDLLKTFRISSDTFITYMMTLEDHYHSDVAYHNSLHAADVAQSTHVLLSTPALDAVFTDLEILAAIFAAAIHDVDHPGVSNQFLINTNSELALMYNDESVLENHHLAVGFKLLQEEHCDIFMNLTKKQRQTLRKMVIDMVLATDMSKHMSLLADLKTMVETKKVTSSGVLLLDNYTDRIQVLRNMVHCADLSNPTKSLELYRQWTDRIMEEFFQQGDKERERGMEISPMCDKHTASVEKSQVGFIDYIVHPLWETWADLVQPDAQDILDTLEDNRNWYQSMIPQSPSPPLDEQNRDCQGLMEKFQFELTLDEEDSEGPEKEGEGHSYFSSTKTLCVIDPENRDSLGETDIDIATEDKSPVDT
Procedure, shortened: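 Cell-based read-out of cAMP via a modified cyclic nucleotide-gated channel and membrane potential dye (535/590 nm) in HEK293 cells expressing PDE4 endogenously. Compounds tested up to 22.9 uM final; 100 uM RO 20-1724 reference.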

[8] = qHTS Assay for Identification of Small Molecule Agonists for Hypoxia Response Element Signaling Pathway (AID 914; active = well fitted activation curve with a large enough effect in the signal ratio, with a control signal flat, not every such curve was filed as active; the % refers to the signal ratio; also: potency is read from the fitted curve at half-maximal effect; as to activation: % of control where 0% means no effect); settings: ME-180 HRE-bla reporter, beta-lactamase ratio, CoCl2, 17 h; activation: stronger effect = higher value
Procedure, shortened: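 HRE-bla ME-180 cells, overnight plating in Opti-MEM with 0.5% dialyzed FBS; cpd titration + EC50 CoCl2, 17 h, 37 degrees Celsius; CCF4 2.5 h RT; 460/530 nm ratio; AC50.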

[9] = qHTS Assay for Lipid Storage Modulators (AID 1519); settings: Drosophila S3 cells, BODIPY lipid droplet/cell ratio, laser cytometry, cells loaded with oleic acid; for activity change, negative = inhibition: at 57.5 µM (top of the series)
Procedure, shortened: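 Cells seeded at 5,000 per well were treated with compounds over a concentration series and loaded with oleic acid (400 uM, as added). Lipid droplet fluorescence (488 nm excitation, 500-530 nm channel) was read by laser-scanning cytometry and normalized to 20 uM Triacsin C.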

[10] = Primary qHTS for small molecule stabilizers of the endoplasmic reticulum resident proteome: Secreted ER Calcium Modulated Protein (SERCaMP) assay (AID 1508630; active = well fitted curve in the direction sought with a large enough effect; an effect the other way counts as inactive or inconclusive; also: % is scaled to controls: 0 for no effect and ±100 for the full control effect); settings: SH-SY5Y GLuc-SERCaMP (Gaussia luciferase released on ER calcium loss) secretion, thapsigargin, luminescence; series mostly up to 38.4 µM
Procedure, shortened: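 GLuc-SERCaMP-expressing SH-SY5Y cells, pretreated 16 h with compound, are challenged with thapsigargin to empty ER calcium stores; after 4 h, coelenterazine is added directly to the medium and luminescence is imaged.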

[11] = Stat Signaling Pathway (AID 446; active = well fitted curve in either direction with a large enough effect, not every such curve was filed as active;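 also: ME-180 cervical cancer cells given 40 pM IL-6 alongside compound; SIE-controlled beta-lactamase reporter measured as 460/530 nm FRET emission ratio; % is scaled to controls: 0 for no effect and ±100 for the full control effect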); settings: ME-180 SIE beta-lactamase reporter, IL-6 stimulated, 5 h; at 7.69 µM (top of the series) unless noted
Procedure, shortened: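 Reporter line: ME-180 cervical carcinoma, SIE-beta-lactamase. Treatment: compound with 40 pM IL-6, 5 hrs, 37 C, in low-serum OPTI-MEM with 10 mM HEPES pH 7.3. Detection: 460/530 nm fluorescence.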

[12] = biological target: Cytochrome P450 3A4 (Homo sapiens) (UniProt P08684); experiment: qHTS Assay for Activators of Cytochrome P450 3A4 (AID 885; active = well fitted curve in the direction sought with a large enough effect; an effect the other way counts as inactive or inconclusive; also: nearly all actives have a fitted effect of over 65% in size); settings: recombinant CYP3A4, Luciferin-PPXE luminescence, 60 min; series mostly up to 57.1 µM
Cytochrome P450 3A4 (Homo sapiens), sequence (P08684 whole entry, looked up): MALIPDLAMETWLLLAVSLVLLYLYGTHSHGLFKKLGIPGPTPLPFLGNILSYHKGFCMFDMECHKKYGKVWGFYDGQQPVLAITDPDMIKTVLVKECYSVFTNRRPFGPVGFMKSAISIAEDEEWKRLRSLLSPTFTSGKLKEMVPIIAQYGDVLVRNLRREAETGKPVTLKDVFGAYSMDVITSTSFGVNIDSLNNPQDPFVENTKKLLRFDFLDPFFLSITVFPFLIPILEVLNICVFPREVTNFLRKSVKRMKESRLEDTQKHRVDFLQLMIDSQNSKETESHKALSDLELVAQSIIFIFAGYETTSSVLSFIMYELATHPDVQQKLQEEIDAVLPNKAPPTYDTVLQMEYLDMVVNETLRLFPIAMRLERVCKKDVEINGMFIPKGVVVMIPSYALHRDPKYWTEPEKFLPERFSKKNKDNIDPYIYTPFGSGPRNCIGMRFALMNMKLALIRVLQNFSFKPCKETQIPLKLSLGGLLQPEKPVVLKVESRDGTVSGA
Procedure, shortened: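 Signal was normalized against complete inhibition by 57 uM ketoconazole. The reaction used 20nM CYP3A4 with 25uM Luciferin-PPXE, 10-min compound preincubation and a 60-min NADPH-supported step at RT.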

[13] = biological target: Cytochrome P450 2D6 (Homo sapiens) (UniProt P10635); experiment: qHTS Assay for Inhibitors and Substrates of Cytochrome P450 2D6 (AID 891; active = well fitted curve in the direction sought with a large enough effect; an effect the other way counts as inactive or inconclusive; also: potency is read from the fitted curve at half-maximal effect; nearly all actives have a fitted effect of over 60% in size); settings: recombinant CYP2D6, luciferin-ME EGE luminescence; series mostly up to 57.1 µM
Cytochrome P450 2D6 (Homo sapiens), sequence (P10635 whole entry, looked up): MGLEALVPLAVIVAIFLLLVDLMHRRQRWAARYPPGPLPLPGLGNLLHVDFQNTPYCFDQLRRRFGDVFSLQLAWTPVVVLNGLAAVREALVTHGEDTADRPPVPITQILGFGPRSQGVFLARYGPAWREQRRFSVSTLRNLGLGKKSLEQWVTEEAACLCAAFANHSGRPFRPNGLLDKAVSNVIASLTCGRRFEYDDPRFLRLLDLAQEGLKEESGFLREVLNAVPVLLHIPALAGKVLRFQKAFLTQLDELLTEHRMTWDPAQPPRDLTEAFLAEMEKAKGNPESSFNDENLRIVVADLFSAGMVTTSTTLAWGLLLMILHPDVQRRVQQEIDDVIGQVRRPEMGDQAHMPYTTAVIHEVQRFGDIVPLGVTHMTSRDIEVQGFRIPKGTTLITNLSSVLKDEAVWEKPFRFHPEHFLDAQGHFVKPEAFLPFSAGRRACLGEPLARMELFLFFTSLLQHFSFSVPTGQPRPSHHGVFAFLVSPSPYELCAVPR
Procedure, shortened: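 Human CYP2D6 (5 nM) with 30 uM Luciferin-ME EGE (at Km) in 100 mM KPO4, compound preincubated 10 min, then NADPH regeneration system for 60 min at room temperature. Luciferin read by luminescence; normalized to 1.43 uM quinidine.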

[14] = biological target: Cytochrome P450 2C9 (Homo sapiens) (UniProt P11712); experiment: qHTS Assay for Inhibitors and Substrates of Cytochrome P450 2C9 (AID 883; active = well fitted curve in the direction sought with a large enough effect; an effect the other way counts as inactive or inconclusive; also: potency is read from the fitted curve at half-maximal effect; nearly all actives have a fitted effect of over 60% in size); settings: recombinant CYP2C9, luciferin-H luminescence, 60 min; series mostly up to 57.1 µM
Cytochrome P450 2C9 (Homo sapiens), sequence (P11712 whole entry, looked up): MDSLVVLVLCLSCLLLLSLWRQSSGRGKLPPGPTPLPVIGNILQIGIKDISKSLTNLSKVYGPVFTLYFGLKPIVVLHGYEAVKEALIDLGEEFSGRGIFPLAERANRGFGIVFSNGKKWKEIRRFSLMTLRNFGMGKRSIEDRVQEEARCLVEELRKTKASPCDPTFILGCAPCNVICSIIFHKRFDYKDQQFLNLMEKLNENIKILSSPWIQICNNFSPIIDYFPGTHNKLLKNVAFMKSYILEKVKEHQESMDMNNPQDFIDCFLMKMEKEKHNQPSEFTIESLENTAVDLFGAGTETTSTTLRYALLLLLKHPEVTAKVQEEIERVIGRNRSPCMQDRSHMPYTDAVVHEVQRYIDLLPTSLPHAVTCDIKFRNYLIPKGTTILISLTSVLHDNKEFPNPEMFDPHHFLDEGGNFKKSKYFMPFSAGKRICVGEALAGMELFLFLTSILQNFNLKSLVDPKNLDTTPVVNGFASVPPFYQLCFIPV
Procedure, shortened: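 Human CYP2C9 (10nM) with Luciferin-H at 100uM (its KM) in 25mM KPO4; compound preincubated 10 min at 37C, then NADPH regeneration for 60 min at 37C. Luciferin read by luminescence after detection reagent; normalized to 57uM sulphaphenazole as full inhibition.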

[15] = biological target: Cytochrome P450 2C19 (Homo sapiens) (UniProt P33261); experiment: qHTS Assay for Inhibitors and Substrates of Cytochrome P450 2C19 (AID 899; active = well fitted curve in the direction sought with a large enough effect; an effect the other way counts as inactive or inconclusive; also: potency is read from the fitted curve at half-maximal effect; nearly all actives have a fitted effect of over 60% in size); settings: recombinant CYP2C19, luciferin-H EGE luminescence; series mostly up to 57.1 µM
Cytochrome P450 2C19 (Homo sapiens), sequence (P33261 whole entry, looked up): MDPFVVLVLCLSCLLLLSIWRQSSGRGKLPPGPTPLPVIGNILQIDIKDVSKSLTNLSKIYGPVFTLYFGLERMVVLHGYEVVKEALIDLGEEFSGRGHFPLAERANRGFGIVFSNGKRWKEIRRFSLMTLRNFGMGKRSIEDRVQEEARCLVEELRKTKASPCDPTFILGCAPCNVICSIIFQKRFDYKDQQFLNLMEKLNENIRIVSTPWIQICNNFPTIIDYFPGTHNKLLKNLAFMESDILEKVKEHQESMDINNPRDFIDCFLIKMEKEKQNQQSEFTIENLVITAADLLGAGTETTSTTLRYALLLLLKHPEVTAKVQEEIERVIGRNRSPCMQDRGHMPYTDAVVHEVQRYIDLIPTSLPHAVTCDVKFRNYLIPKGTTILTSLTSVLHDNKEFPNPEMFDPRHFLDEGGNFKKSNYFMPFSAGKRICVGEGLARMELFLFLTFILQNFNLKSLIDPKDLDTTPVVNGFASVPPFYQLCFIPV
Procedure, shortened: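 5 nM human CYP2C19 with 10uM Luciferin-H EGE (at KM) in 50mM KPO4, compound preincubated 10 min at 37C, then NADPH regeneration for 60 min at 37C. Luciferin read by luminescence after detection reagent; normalized to 57uM ketoconazole as full inhibition.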

[16] = measured here: cell count channel max response
[17] = measured here: lipid channel max response

Row | SMILES | Potency [1] | activity change, negative = inhibition [2] | Potency [3] | Potency [4] | Potency [5] | Potency [6] | Potency [7] | Potency [8] | activity change, negative = inhibition [9] | max response [9, 16] [%] | max response [9, 17] [%] | outcome [10] | activity, negative = inhibition [11] | Potency [12] | Potency [13] | Potency [14] | Potency [15] | activation [8]
1 | CN(C)c1ncc2nc(-c3ccc(F)cc3)c(=O)n(C3CC3)c2n1 | > 11.4 µM (inactive) | 18.2% (inactive) | 1.58 µM (active) | > 9.22 µM (inactive) | > 46 µM (inactive) | inactive | 2 µM (active) | 2.51 µM (active) | 2.01% (inactive) | 10.2 | 13.7 | inactive |  |  |  |  |  | 
2 | O=C(c1ccco1)N1CCC[C@@]2(CCN(C(c3ccccc3)c3ccccc3)C2)C1 | > 11.4 µM (inactive) | -9.33% (inactive) | 25.1 µM (active) |  | > 46 µM (inactive) | inactive | inactive |  | -15.2% (inactive) | -10.5 | -26.4 | inactive | 3.09% (inactive) | inactive | 3.16 µM (active) |  |  | 
3 | CC(=O)N1CCC2(CCCN(Cc3ccccc3)C2)CC1 | > 11.4 µM (inactive) | -3.56% (inactive) | inactive |  | > 46 µM (inactive) | inactive | inactive |  | 2.49% (inactive) | -0.297 | 3.92 | inactive | 9.01% (inactive) |  | 2.51 µM (active) |  |  | 
4 | COc1ccccc1CN1CCCC2(CCN(C(=O)c3cccn3C)CC2)C1 | > 11.4 µM (inactive) | -2.64% (inactive) | inactive |  | > 46 µM (inactive) | inactive | inactive |  | 4.14% (inactive) | 21.7 | 29.7 | inactive | 4.46% (inactive) | inactive | 3.16 µM (active) |  |  | 
5 | CC(C)CN1CCCC2(CCN(S(=O)(=O)c3ccccc3)CC2)C1 | > 11.4 µM (inactive) | 1.33% (inactive) | inactive |  | > 46 µM (inactive) | inactive | inactive |  | 2.73% (inactive) | 12.5 | 15.5 | inactive |  | inactive |  |  |  | 
6 | O=C(c1cccc(F)c1)N1CCC2(CC1)CN(c1ccncc1)C2 | > 11.4 µM (inactive) | -2.31% (inactive) | inactive |  | > 46 µM (inactive) |  | inactive |  | -4.55% (inactive) | -24.1 | -26.4 | inactive | 1.58% (inactive) |  |  | 5.01 µM (active) | 3.16 µM (active) | 
7 | CC(C)CN1CCCC2(CCN(C(=O)c3cc(C(F)(F)F)cc(C(F)(F)F)c3)CC2)C1 | > 11.4 µM (inactive) | -4.78% (inactive) | 12.6 µM (active) |  | > 46 µM (inactive) | inactive |  |  | 2.29% (inactive) | 11.6 | 17.9 | inactive | -8.44% (inactive) | inactive |  |  |  | -20.4% (inactive)
8 | O=C(c1cccc(F)c1)N1CCC2(CCN(Cc3ccccc3)CC2)CC1 | > 11.4 µM (inactive) | -3.73% (inactive) | inactive |  | > 46 µM (inactive) | inactive | inactive |  | 2.97% (inactive) | 6.47 | 15.1 | inactive | 0.711% (inactive) |  | 7.94 µM (active) |  |  | 
9 | COCC(=O)N1CCC2(CCCN(c3ncccn3)C2)CC1 | > 11.4 µM (inactive) | -5.71% (inactive) | inactive |  | > 46 µM (inactive) | inactive |  |  | 7.95% (inactive) | 9.8 | 21.8 | inactive | -7.69% (inactive) |  |  |  |  | 11.9% (inactive)
10 | O=C(c1cc(C(F)(F)F)cc(C(F)(F)F)c1)N1CCC2(CCN(Cc3ccccc3)CC2)CC1 | > 11.4 µM (inactive) | 9.59% (inactive) | inactive |  | > 46 µM (inactive) | inactive | inactive |  | 2.31% (inactive) | 18.5 | 24.9 | inactive | -1.85% (inactive) |  |  |  |  | 4.02% (inactive)
